Measured values taken from PubChem BioAssay (NCATS).
Active and inactive are the calls of the source. Calls come from the whole dose curve; as a rule, active = well fitted curve in the direction sought with a large enough effect (not every such curve was filed as active); inconclusive = small, poorly fitted or top-dose-only effect, or effect the other way, or another doubt; inactive = no such curve, though single readings can be large or run the other way.

What follows are compounds tested against Pyruvate kinase PKM (Homo sapiens) (UniProt P14618) (assay: qHTS Assay for Activators of Human Muscle Pyruvate Kinase (AID 954;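 note: 0% = uninhibited enzyme and -100% = no enzyme or full thiadiazolimine inhibition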)). Conditions: purified human muscle pyruvate kinase, luciferase-coupled luminescence, 1 h; series mostly up to 57.5 µM; activity change, negative = inhibition: at the top concentration.
How it was run: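 Screening used highly purified human pyruvate kinase M2 under submaximal activity, with PEP at its Km and ADP below Km. After an hour at room temperature, ATP was read by luciferase luminescence.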

Sequence of Pyruvate kinase PKM (Homo sapiens) (P14618 whole entry, looked up): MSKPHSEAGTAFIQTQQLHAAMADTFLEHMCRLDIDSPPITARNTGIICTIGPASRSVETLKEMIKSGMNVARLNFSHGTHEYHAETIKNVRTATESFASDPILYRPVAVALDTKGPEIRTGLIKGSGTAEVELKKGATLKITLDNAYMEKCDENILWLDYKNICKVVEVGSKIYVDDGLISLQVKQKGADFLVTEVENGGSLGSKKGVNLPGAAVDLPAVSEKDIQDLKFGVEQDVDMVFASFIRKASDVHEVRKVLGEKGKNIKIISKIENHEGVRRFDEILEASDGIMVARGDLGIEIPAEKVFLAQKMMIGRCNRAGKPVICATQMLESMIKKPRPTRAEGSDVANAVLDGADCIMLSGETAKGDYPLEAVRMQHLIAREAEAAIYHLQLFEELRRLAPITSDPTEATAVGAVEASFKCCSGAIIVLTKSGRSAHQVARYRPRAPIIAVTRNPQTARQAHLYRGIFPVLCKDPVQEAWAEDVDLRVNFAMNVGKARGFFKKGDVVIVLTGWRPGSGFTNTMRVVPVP

Row | Structure (SMILES) | activity change, negative = inhibition | outcome
1 | COc1cc2c(CCNC(C)=O)c[nH]c2cc1Cl | -12.5% (inactive) | –
2 | N[C@@H](CC(=O)O)C(=O)O | -11.5% (inactive) | –
3 | NC[C@@H]1O[C@H](C23CC4CC(CC(C4)C2)C3)Cc2c1ccc(O)c2O | -7% (inactive) | –
4 | O=S(=O)(c1cccc2c(I)cccc12)N1CCCNCC1 | -6.71% (inactive) | –
5 | C=C[C@H]1CN2CC[C@@H]1C[C@@H]2[C@@H](O)c1ccnc2ccc(OC)cc12 | – | inactive
6 | O=C(O)c1cc([N+](=O)[O-])ccc1NCCCc1ccccc1 | -32.1% (inactive) | –
7 | CC(C)Cc1ccc([C@H](C)C(=O)O)cc1 | -9.28% (inactive) | –
8 | C[C@@H](NC(=O)/C(C#N)=C/c1ccc(O)c(O)c1)c1ccccc1 | -17% (inactive) | –
9 | NC(=O)C(=O)O | -12% (inactive) | –
10 | O=c1[nH]c2cc([N+](=O)[O-])c([N+](=O)[O-])cc2[nH]c1=O | -17.3% (inactive) | –
11 | NCCCS(=O)(=O)O | 5.63% (inactive) | –
12 | CC(C)(C=O)Cc1cc(C(C)(C)C)c(O)c(C(C)(C)C)c1 | -6.26% (inactive) | –
13 | O=C(O)[C@@H]1C[C@@H](C(=O)O)N1 | -11.8% (inactive) | –
14 | N#C/C(=C\c1c[nH]c2ccccc12)C(=O)c1ccc(O)c(O)c1 | -39.7% (inactive) | –
15 | Brc1c(Br)c(Br)c2n[nH]nc2c1Br | -26.4% (inactive) | –
16 | NO | 3.01% (inactive) | –
17 | CN(C)c1nc(N)c(C(=O)N=C(N)N)nc1Cl | -13.9% (inactive) | –

Row | Structure (SMILES) | activity change, negative = inhibition | outcome
18 | CN1CCc2ccccc2Cc2[nH]c3ccccc3c2CC1 | -13.9% (inactive) | –
19 | CC(=O)SCC[N+](C)(C)C | -8.73% (inactive) | –
20 | O=c1[nH]c2cc(C(F)(F)F)ccc2n1-c1cc(C(F)(F)F)ccc1O | -2.44% (inactive) | –
21 | C[N+]1(C)CCC(OC(=O)C(c2ccccc2)c2ccccc2)CC1 | -19.2% (inactive) | –
22 | CCCn1c(=O)c2[nH]c(-c3ccc(OCC(=O)NCCN)cc3)nc2n(CCC)c1=O | 2.25% (inactive) | –
23 | C[N+](C)(CCCCCC[N+](C)(C)CCCN1C(=O)c2cccc3cccc(c23)C1=O)CCCN1C(=O)c2cccc3cccc(c23)C1=O | -24.4% (inactive) | –
24 | Ic1ccc(N2CCN(Cc3c[nH]c4ncccc34)CC2)cc1 | 4.56% (inactive) | –
25 | NCCSSCCN | -27.5% (inactive) | –
26 | CCN1/C(=C/C(C)=O)Sc2ccc(OC)cc21 | -8.93% (inactive) | –
27 | O=C(O)CC[C@@H](C(=O)O)N1C(=O)c2ccccc2C1=O | -4.9% (inactive) | –
28 | N.N.O=C(O)C1(C(=O)O)CCC1.[Pt] | 3.28% (inactive) | –
29 | O=c1[nH]c2cc(Cl)c(Cl)cc2[nH]c1=O | -11.8% (inactive) | –
30 | N#C/C(=C\c1ccc(O)c(O)c1)C(=O)NCc1ccccc1 | -36.7% (inactive) | –
31 | COc1cc(OC)c(/C=C2/C(=O)Nc3ccccc32)c(OC)c1 | -17.8% (inactive) | –
32 | CC1(C)CCC=[N+]1[O-] | -8.34% (inactive) | –
33 | O=C(O)c1cc(=O)c2ccccc2[nH]1 | -3.85% (inactive) | –
